# Tests used:
# Assay in all cases: protein binding microarray; high values mean tight binding
# Conditions in all cases: dsDNA, one strand shown
# RELARELA (p65 homodimer) = RELARELA (p65 homodimer) (Homo sapiens, UniProt Q04206 1-307)
# p50p50 homodimer = p50p50 homodimer (Homo sapiens, UniProt P19838 7-356)
# p52p52 homodimer = target: T1, p52p52 homodimer (Homo sapiens, UniProt Q00653 4-332)
# T1 sequence: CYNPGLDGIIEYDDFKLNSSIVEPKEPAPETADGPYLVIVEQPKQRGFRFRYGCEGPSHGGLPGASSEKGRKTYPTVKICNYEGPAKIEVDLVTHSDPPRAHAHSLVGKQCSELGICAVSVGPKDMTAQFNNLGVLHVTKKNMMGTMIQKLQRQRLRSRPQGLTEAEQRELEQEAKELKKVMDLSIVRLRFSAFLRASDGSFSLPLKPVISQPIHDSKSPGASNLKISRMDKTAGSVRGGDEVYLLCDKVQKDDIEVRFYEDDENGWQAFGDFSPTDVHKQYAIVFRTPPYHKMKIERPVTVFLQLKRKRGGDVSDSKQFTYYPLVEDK
# [1] = target: RELA (p65) subunit of heterodimer;p50 subunit (Homo sapiens;Homo sapiens, UniProt Q04206;P19838 1-307;7-356)
# [2] = target: RELA (p65) subunit of heterodimer;p52 subunit (Homo sapiens;Homo sapiens, UniProt Q04206;Q00653 1-307;4-332)
# RELB subunit;p50 subunit = RELB subunit;p50 subunit (Homo sapiens;Homo sapiens, UniProt Q01201;P19838 120-401;7-356)
# RELB subunit;p52 subunit = target: T2, RELB subunit;p52 subunit (Homo sapiens;Homo sapiens, UniProt Q01201;Q00653 120-401;4-332)
# T2 sequence 1: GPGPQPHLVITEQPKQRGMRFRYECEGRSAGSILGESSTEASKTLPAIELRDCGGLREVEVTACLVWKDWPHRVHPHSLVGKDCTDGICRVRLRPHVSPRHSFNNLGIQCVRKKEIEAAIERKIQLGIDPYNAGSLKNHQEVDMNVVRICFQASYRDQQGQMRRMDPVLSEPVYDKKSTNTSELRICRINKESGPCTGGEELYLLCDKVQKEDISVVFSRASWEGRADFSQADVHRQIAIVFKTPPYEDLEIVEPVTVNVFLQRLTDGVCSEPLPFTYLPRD
# T2 sequence 2: T1 sequence
# [3] = target: C-Rel subunit;p50 subunit (Homo sapiens;Homo sapiens, UniProt Q04864;P19838 1-285;7-356)
# [4] = target: T3, C-Rel subunit;p52 subunit (Homo sapiens;Homo sapiens, UniProt Q04864;Q00653 1-285;4-332)
# T3 sequence 1: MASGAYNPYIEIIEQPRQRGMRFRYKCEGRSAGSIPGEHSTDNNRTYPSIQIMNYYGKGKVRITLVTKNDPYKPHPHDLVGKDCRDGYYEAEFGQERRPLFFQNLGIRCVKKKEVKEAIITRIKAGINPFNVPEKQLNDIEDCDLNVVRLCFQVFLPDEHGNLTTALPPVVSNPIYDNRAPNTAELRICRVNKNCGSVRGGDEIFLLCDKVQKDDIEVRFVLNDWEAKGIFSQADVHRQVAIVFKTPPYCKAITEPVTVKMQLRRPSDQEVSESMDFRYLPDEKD
# T3 sequence 2: T1 sequence
# p50p50 homodimer, sequence (P19838 7-356): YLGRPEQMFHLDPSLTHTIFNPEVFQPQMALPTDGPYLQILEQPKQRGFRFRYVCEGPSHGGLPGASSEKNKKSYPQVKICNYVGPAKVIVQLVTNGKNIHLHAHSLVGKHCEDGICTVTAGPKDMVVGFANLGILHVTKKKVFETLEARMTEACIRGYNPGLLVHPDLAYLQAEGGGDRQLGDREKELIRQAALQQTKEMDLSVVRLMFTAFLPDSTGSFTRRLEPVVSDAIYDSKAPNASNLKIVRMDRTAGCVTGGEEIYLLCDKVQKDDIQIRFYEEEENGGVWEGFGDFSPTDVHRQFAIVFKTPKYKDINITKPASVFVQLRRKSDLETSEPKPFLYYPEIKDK
# RELA (p65) subunit of heterodimer;p50 subunit, sequence (Q04206 1-307, chain 1 of 2): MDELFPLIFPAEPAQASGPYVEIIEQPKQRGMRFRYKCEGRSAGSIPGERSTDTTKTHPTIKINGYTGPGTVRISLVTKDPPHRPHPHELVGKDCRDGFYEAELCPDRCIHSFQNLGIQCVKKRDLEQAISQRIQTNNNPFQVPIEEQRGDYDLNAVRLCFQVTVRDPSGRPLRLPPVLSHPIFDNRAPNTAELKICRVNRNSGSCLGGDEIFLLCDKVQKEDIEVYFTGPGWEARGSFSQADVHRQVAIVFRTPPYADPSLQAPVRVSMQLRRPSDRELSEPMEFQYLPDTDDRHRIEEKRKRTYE
# RELA (p65) subunit of heterodimer;p50 subunit, sequence (P19838 7-356, chain 2 of 2): as the sequence (P19838 7-356) above
# RELARELA (p65 homodimer), sequence (Q04206 1-307): as the sequence (Q04206 1-307, chain 1 of 2) above
sequence,measurement,setting,value
GAATATCCCCC,binding signal,RELARELA (p65 homodimer),0.817 z-score
same,binding signal,p50p50 homodimer,1.35 z-score
same,binding signal,p52p52 homodimer,1.71 z-score
same,binding signal,[1],1.94 z-score
same,binding signal,[2],1.64 z-score
same,binding signal,RELB subunit;p50 subunit,1.97 z-score
same,binding signal,RELB subunit;p52 subunit,1.9 z-score
same,binding signal,[3],1.33 z-score
same,binding signal,[4],1.58 z-score
CAAATTCCCCC,binding signal,RELARELA (p65 homodimer),2.31 z-score
same,binding signal,p50p50 homodimer,1.64 z-score
same,binding signal,p52p52 homodimer,2.63 z-score
same,binding signal,[1],2.41 z-score
same,binding signal,[2],2.32 z-score
same,binding signal,RELB subunit;p50 subunit,2.69 z-score
same,binding signal,RELB subunit;p52 subunit,2.35 z-score
same,binding signal,[3],1.89 z-score
same,binding signal,[4],2.65 z-score
GAAGGGACCCC,binding signal,RELARELA (p65 homodimer),-0.812 z-score
same,binding signal,p50p50 homodimer,0.244 z-score
same,binding signal,p52p52 homodimer,0.629 z-score
same,binding signal,[1],-0.173 z-score
same,binding signal,[2],0.512 z-score
same,binding signal,RELB subunit;p50 subunit,0.268 z-score
same,binding signal,RELB subunit;p52 subunit,0.639 z-score
same,binding signal,[3],-0.159 z-score
same,binding signal,[4],0.296 z-score
GGGTTGGTCCT,binding signal,RELARELA (p65 homodimer),-0.152 z-score
same,binding signal,p50p50 homodimer,-1.58 z-score
same,binding signal,p52p52 homodimer,-0.471 z-score
same,binding signal,[1],-0.621 z-score
same,binding signal,[2],-0.757 z-score
same,binding signal,RELB subunit;p50 subunit,-0.889 z-score
same,binding signal,RELB subunit;p52 subunit,-0.766 z-score
same,binding signal,[3],-1.12 z-score
same,binding signal,[4],-0.527 z-score
GGAATGGTCCT,binding signal,RELARELA (p65 homodimer),0.313 z-score
same,binding signal,p50p50 homodimer,-1.37 z-score
same,binding signal,p52p52 homodimer,-0.493 z-score
same,binding signal,[1],-0.849 z-score
same,binding signal,[2],-0.627 z-score
same,binding signal,RELB subunit;p50 subunit,-0.903 z-score
same,binding signal,RELB subunit;p52 subunit,-0.612 z-score
same,binding signal,[3],-0.89 z-score
same,binding signal,[4],-0.524 z-score
GAGATATCCCC,binding signal,RELARELA (p65 homodimer),0.294 z-score
same,binding signal,p50p50 homodimer,1.12 z-score
same,binding signal,p52p52 homodimer,1.16 z-score
same,binding signal,[1],1.33 z-score
same,binding signal,[2],1.3 z-score
same,binding signal,RELB subunit;p50 subunit,1.08 z-score
same,binding signal,RELB subunit;p52 subunit,0.95 z-score
same,binding signal,[3],0.698 z-score
same,binding signal,[4],0.964 z-score
GGAGTTTTCCT,binding signal,RELARELA (p65 homodimer),1.88 z-score
same,binding signal,p50p50 homodimer,-0.38 z-score
same,binding signal,p52p52 homodimer,-0.329 z-score
same,binding signal,[1],0.312 z-score
same,binding signal,[2],-0.0971 z-score
same,binding signal,RELB subunit;p50 subunit,-0.676 z-score
same,binding signal,RELB subunit;p52 subunit,-0.581 z-score
same,binding signal,[3],0.446 z-score
same,binding signal,[4],0.304 z-score
AAAAAGCTCCT,binding signal,RELARELA (p65 homodimer),-0.678 z-score
same,binding signal,p50p50 homodimer,-1.47 z-score
same,binding signal,p52p52 homodimer,-0.675 z-score
same,binding signal,[1],-1.01 z-score
same,binding signal,[2],-1.04 z-score
same,binding signal,RELB subunit;p50 subunit,-1.17 z-score
same,binding signal,RELB subunit;p52 subunit,-1.06 z-score
same,binding signal,[3],-1.49 z-score
same,binding signal,[4],-1.07 z-score
GGAGTGACCCC,binding signal,RELARELA (p65 homodimer),-0.389 z-score
same,binding signal,p50p50 homodimer,-0.505 z-score
same,binding signal,p52p52 homodimer,-0.461 z-score
same,binding signal,[1],-0.353 z-score
same,binding signal,[2],-0.178 z-score
same,binding signal,RELB subunit;p50 subunit,-0.399 z-score
same,binding signal,RELB subunit;p52 subunit,-0.304 z-score
same,binding signal,[3],-0.367 z-score
same,binding signal,[4],-0.254 z-score
CAAAAATCCCC,binding signal,RELARELA (p65 homodimer),2.62 z-score
same,binding signal,p50p50 homodimer,1.37 z-score
same,binding signal,p52p52 homodimer,2.67 z-score
same,binding signal,[1],2.11 z-score
same,binding signal,[2],2.3 z-score
same,binding signal,RELB subunit;p50 subunit,2.84 z-score
same,binding signal,RELB subunit;p52 subunit,2.28 z-score
same,binding signal,[3],1.91 z-score
same,binding signal,[4],2.55 z-score
AAAGGACTCCT,binding signal,RELARELA (p65 homodimer),-0.688 z-score
same,binding signal,p50p50 homodimer,-1.11 z-score
same,binding signal,p52p52 homodimer,-0.681 z-score
same,binding signal,[1],-0.94 z-score
same,binding signal,[2],-0.976 z-score
same,binding signal,RELB subunit;p50 subunit,-1.07 z-score
same,binding signal,RELB subunit;p52 subunit,-0.964 z-score
same,binding signal,[3],-1.03 z-score
same,binding signal,[4],-0.758 z-score
CAATACGCCCC,binding signal,RELARELA (p65 homodimer),0.0573 z-score
same,binding signal,p50p50 homodimer,0.196 z-score
same,binding signal,p52p52 homodimer,0.145 z-score
same,binding signal,[1],0.039 z-score
same,binding signal,[2],0.0537 z-score
same,binding signal,RELB subunit;p50 subunit,0.204 z-score
same,binding signal,RELB subunit;p52 subunit,0.503 z-score
same,binding signal,[3],0.297 z-score
same,binding signal,[4],0.13 z-score
CGAAGCATCCT,binding signal,RELARELA (p65 homodimer),-1.05 z-score
same,binding signal,p50p50 homodimer,-3.51 z-score
same,binding signal,p52p52 homodimer,-0.775 z-score
same,binding signal,[1],-1.25 z-score
same,binding signal,[2],-1.09 z-score
same,binding signal,RELB subunit;p50 subunit,-1.1 z-score
same,binding signal,RELB subunit;p52 subunit,-1.02 z-score
same,binding signal,[3],-1.65 z-score
same,binding signal,[4],-1 z-score
AGGGGAGTCCT,binding signal,RELARELA (p65 homodimer),0.691 z-score
same,binding signal,p50p50 homodimer,0.962 z-score
same,binding signal,p52p52 homodimer,1.64 z-score
same,binding signal,[1],0.872 z-score
same,binding signal,[2],1.1 z-score
same,binding signal,RELB subunit;p50 subunit,0.907 z-score
same,binding signal,RELB subunit;p52 subunit,0.881 z-score
same,binding signal,[3],0.64 z-score
same,binding signal,[4],0.78 z-score
CGGATGGCCCT,binding signal,RELARELA (p65 homodimer),-1 z-score
same,binding signal,p50p50 homodimer,-1.09 z-score
same,binding signal,p52p52 homodimer,-0.625 z-score
same,binding signal,[1],-0.472 z-score
same,binding signal,[2],-0.684 z-score
same,binding signal,RELB subunit;p50 subunit,-0.367 z-score
same,binding signal,RELB subunit;p52 subunit,-0.331 z-score
same,binding signal,[3],-0.715 z-score
same,binding signal,[4],-0.706 z-score
